# Over roughly 33,000 sequences, “E-score (-0.5 to 0.5)” has its median near -0.04; the highest 2% begin near 0.36. Only a selection was taken, and the highest values are over-represented in it overall.
# Target: T1, Hmlalpha2 (UniProt P0CY09)
# T1 sequence: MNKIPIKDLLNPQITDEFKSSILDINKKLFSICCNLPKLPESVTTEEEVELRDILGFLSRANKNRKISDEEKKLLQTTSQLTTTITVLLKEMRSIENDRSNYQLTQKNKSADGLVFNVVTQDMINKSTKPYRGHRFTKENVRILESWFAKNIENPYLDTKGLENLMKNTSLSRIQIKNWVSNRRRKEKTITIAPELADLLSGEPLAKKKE
# Test: PBM E-score (8-mer binding enrichment) (E-score (-0.5 to 0.5)); higher = stronger / more preferred TF binding
# Conditions: protein concentration: 200 nM; construct: GST-full length
# Description: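 Universal 'all 10-mer' protein binding microarrays (Agilent AMADID 015681) probed with GST-tagged S. cerevisiae TFs (full-length or DBD) made by in vitro transcription/translation (PURExpress), about 100-200 nM. Bound TF was detected with fluorescent anti-GST. Each ungapped 8-mer (which stands for itself and its reverse complement) is scored by the PBM enrichment score (E-score), a modified Wilcoxon-Mann-Whitney statistic from -0.5 to +0.5, computed with the Universal PBM Analysis Suite. Scale: above 0.35 generally sequence-specific binding.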
row,Sequence,PBM E-score
1,CCATGACA,0.0453
2,CCATCGCC,-0.261
3,TCACCGAA,0.0184
4,CGAATACA,0.39
5,CACACCGC,-0.0386
6,GACACAAA,0.14
7,CTCCATCC,-0.1
8,GAATGGTA,0.232
9,GTCTCCAC,-0.178
10,ACAACTAC,0.225
11,AAAGGCTC,-0.223
12,GCTGTGTA,0.437
13,TCGCTTAA,0.0673
14,GTGTTGCA,0.187
15,AGGTATTC,0.139
16,CTTATAGA,-0.154
17,ACAAGCCT,0.227
18,AATAAGCC,-0.212
19,ATGTGCTA,0.0958
20,GAAGATAA,0.242
21,GATGTCAA,0.194
22,GACCCAGA,-0.168
23,ACGTAATA,0.431
24,CATGTACC,0.287
25,CTTTCTGA,0.0509

row,Sequence,PBM E-score
1,CGGTAAAG,0.00317
2,AAGTAAAA,0.121
3,TGCGTTAA,0.397
4,AAGTTAAC,0.303
5,CGCGTGTA,0.458
6,GCGCGTAC,0.225
7,ATACGTAG,0.257
8,GAAAATTC,-0.0326
9,GGTTACAC,0.314
10,TATCTAAA,0.141
11,AATACAGG,0.2
12,AACACGGG,0.387
13,GCCTGTCA,-0.0584
14,GCTGCTTA,-0.0322
15,ATGTACTA,0.397
16,CTTACATC,0.283
17,AGTGCCAG,-0.0844
18,GGAAACAC,0.119
19,AGCATCCC,-0.348
20,ATGTGTAC,0.372
21,CAGGAGCA,-0.173
22,GTTAAAAC,0.343
23,ACACCGCG,0.15
24,TATTAACA,0.428
25,GATTTAGA,-0.00065

row,Sequence,PBM E-score
1,ACAATTTA,0.173
2,AACCATGT,0.368
3,AAGGCCAC,-0.186
4,CAGCCACA,-0.111
5,CCCGATTC,-0.0455
6,GGGGGGCA,-0.328
7,CACATAAG,0.117
8,CATGTCAA,0.44
9,CTGTTTTA,0.0458
10,CAATAACA,0.239
11,AGTTCTCA,0.0389
12,CCTGAATC,-0.0621
13,GATTGTGC,0.0144
14,ATACTACA,0.32
15,ACTATGTC,0.165
16,GTAAACAC,0.416
17,ACCAACAA,0.198
18,ATTAAACA,0.322
19,ACTAACCC,0.0236
20,ACAACCAT,0.278
21,AGGTAAAA,0.16
22,CGTGTACC,0.326
23,AAGTAAAT,0.341
24,ACGTTAGA,0.146
25,ACATGGTG,0.414

row,Sequence,PBM E-score
1,TACGCGTA,0.409
2,ATGTAGAC,0.391
3,CATTAACC,0.128
4,CGCATGTC,0.274
5,GATCTTTA,0.131
6,GACATGGC,0.224
7,ACCTGAGT,0.0645
8,CAAGGGTC,-0.199
9,ATTTACCC,0.0345
10,ACCCTTAA,-0.0263
11,GCATGTCA,0.36
12,ATTTACAG,0.269
13,CGTTATAA,0.222
14,GTAGACGA,0.17
15,AGGTTAAT,0.182
16,GTATGTGA,0.199
17,AGCATTGA,-0.135
18,CCTGGACC,-0.0273
19,ATGTAGGA,0.236
20,ATCTGCCA,-0.149
21,ATGTATGA,0.296
22,CCGTATAC,0.0388
23,AGACCACT,-0.00203
24,TCATTACA,0.439
25,CCTTAACA,0.291

row,Sequence,PBM E-score
1,ATGAGGCC,-0.277
2,GTTGTTGA,0.259
3,AGCGTAAG,-0.106
4,CTAAGATC,-0.0578
5,GACATGCA,0.294
6,AGAATACC,0.0773
7,CTATAATA,-0.00916
8,ACCATTAG,-0.0407
9,AAATTACT,0.209
10,CTCCTAAG,-0.115
11,CAGATTTC,-0.132
12,ATTTGTAA,0.344
13,AAAACACT,0.148
14,AAATACAT,0.441
15,ACACGCTG,0.355
16,ACATGATC,0.426
17,AGACTAAA,-0.0357
18,ACACGACG,0.42
19,AATACACA,0.467
20,GAGGTCTA,-0.0189
21,ATGTAAGG,0.313
22,CAATGTTA,0.284
23,ATACACAG,0.408
24,CCGGACGA,-0.0406
25,ACGGCCCC,-0.437

row,Sequence,PBM E-score
1,ATGTAAAC,0.483
2,ATTATAGA,0.0519
3,ACATGCTA,0.379
4,GGTAATAA,0.178
5,ATACACAT,0.399
6,GGCGGGAC,-0.194
7,CTCGAACA,0.112
8,TATTTAGA,0.28
9,CATTACAG,0.326
10,ACACACAT,0.379
11,ACCCGAGA,-0.255
12,AGCTGTTA,0.0595
13,CTAATACA,0.342
14,ATTAGCGC,0.0131
15,TGTGGGAA,0.00853
16,AAACGTGA,0.168
17,CGTTTAGA,-0.00881
18,ATCTACTA,0.193
19,CTCTGTAA,0.195
20,ACGTTATA,0.275
21,ACCTGCAG,-0.0825
22,GTGGACCA,-0.0852
23,ATTGTTGG,0.151
24,CCTGTAAC,0.093
25,CGAATACG,0.259

row,Sequence,PBM E-score
1,ATAATGTA,0.273
2,CGTGGCTC,-0.209
3,ATGGGTTG,0.0606
4,ACTATGTA,0.444
5,GAGTAGCA,-0.0964
6,ACACGGGA,0.371
7,CACCAGTA,-0.0753
8,GATTACAA,0.438
9,TCTTTACA,0.445
10,CTACACAG,0.421
11,ACCATTGA,0.0496
12,CCATCTAC,0.0186
13,GTCAACAC,0.358
14,CTTGTAGA,0.253
15,ACGTGTAA,0.482
16,CCGTTTAC,0.259
17,AGCGGCTA,-0.0688
18,CGCATTAC,0.214
19,CTGCGTAC,0.186
20,AGCGTTGG,-0.0565
21,AGCTAACG,0.117
22,CACGTTAA,0.376

# Source: the supplement of paper PMC3334620
